# Inconclusive results are not listed. Some compounds were tested as several samples or in several runs, with calls that do not always agree. The source made the active and inactive calls. How the source made its calls, unless noted: active means hit-call score of the fitted dose curve at least 0.9, where 1 is the maximum; inactive means score below 0.9.
# Legend:
# [1] = BSK_BT_PBMCCytotoxicity: PBMC Cytotoxicity Assessment in the BioMAP Diversity Plus: BT Assay (AID 2284225); conditions: primary human B cells with PBMC;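 further: PBMC viability measured by Alamar Blue dye reduction fluorescence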
# Method in brief: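 PBMC (75,000/well) pretreated with compound 1 h, then activated with SEB and TSST-1 (20 ng/mL each final), incubated 90 h; Alamar Blue added 6 h, fluorescence read at 546/580 nm. Fitted relative to DMSO.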
# [2] = read-out: Secreted IgG (sIgG), gene 3500; experiment: BSK_BT_sIgG: BioMAP Diversity Plus: BT Assay for Secreted IgG (sIgG) Biomarker Activity (AID 2284226); conditions: primary human B cells with PBMC
# Method in brief: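 Read-out: ELISA for secreted IgG after 24 h of chemical exposure in a B cell plus PBMC co-culture. Values reflect upward-direction fitting against DMSO negative controls.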
# [3] = BSK_BT_Bcell_Proliferation: Viability Assessment in the BioMAP Diversity Plus: BT Assay for B cell Proliferation (AID 2284227); conditions: primary human B cells with PBMC
# Method in brief: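 Read-out is absorbance at 560 nm from sulforhodamine B staining of total protein, reflecting relative cell numbers in a human B cell and PBMC co-culture after 72 h of chemical exposure. Values were referenced to DMSO.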
# [4] = read-out: Interleukin 6 (IL6), IL6 (gene 3569); experiment: BSK_BT_xIL6: BioMAP Diversity Plus: BT Assay for Interleukin 6 (IL6) Biomarker Activity (AID 2284228); conditions: primary human B cells with PBMC
# Method in brief: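 IL-6 secretion measured (Luminex xMAP) in human primary B cell + PBMC co-culture at 24 h of chemical exposure; DMSO served as negative control and activity baseline, with curves fitted for increase.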
# [5] = read-out: Interleukin 17A (IL17A), IL17A (gene 3605); experiment: BSK_BT_xIL17A: BioMAP Diversity Plus: BT Assay for Interleukin 17A (IL17A) Biomarker Activity (AID 2284229); conditions: primary human B cells with PBMC
# Method in brief: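 Human primary B cells plus PBMC, treated 24 h with chemicals; supernatant IL-17A quantified on Luminex xMAP beads. Gain of signal over DMSO control scored as activity.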
# [6] = read-out: Vascular cell adhesion molecule 1 (VCAM1), VCAM1 (gene 7412); experiment: BSK_MyoF_VCAM1: BioMAP Diversity Plus: MyoF Assay for Vascular cell adhesion molecule 1 (VCAM1) Biomarker Activity (AID 2284231); conditions: primary human lung fibroblasts
# Method in brief: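 VCAM-1 levels, lung fibroblasts, ELISA, 24 h exposure, increase scored relative to DMSO.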
# [7] = CCTE_Mundy_HCI_hNP1_Pro_ResponderAvgInten: CCTE's Proliferation Assay in human neuroprogenitor cells, Mundy Lab (AID 2284224; active means hit-call score of the fitted dose curve at least 0.9, where 1 is the maximum;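 further: human neural progenitor cells hNP1 derived from WA09 embryonic stem cells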)
# Method in brief: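 Human neuroprogenitors (hNP1, WA09 lineage) receive test chemical after 40 to 44 hours of attachment. A four-hour BrdU pulse begins twenty hours later, followed by fixation and high content imaging; signal is referenced to DMSO controls.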
# [8] = read-out: Tumor necrosis factor (Homo sapiens) (UniProt P01375); experiment: BSK_BT_xTNFa: BioMAP Diversity Plus: BT Assay for Tumor necrosis factor alpha (TNF-alpha) Biomarker Activity (AID 2284230); conditions: primary human B cells with PBMC
# Method in brief: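 Human primary co-culture of B cells and peripheral blood mononuclear cells; TNF-alpha in supernatant, 24 h post-dose, Luminex multiplex; DMSO = baseline.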
# [9] = CCTE_Mundy_HCI_Cortical_Synap_Neur_Matur_NeuriteSpotCountPerNeuriteLength: CCTE's Synaptogenesis and Neurite Maturation Assay in rat cortical cells for Neurite Spot Count per Neurite Length, Mundy Lab (AID 2284210)
# Method in brief: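 Rat primary cortical cultures, glia arrested with AraC at DIV 5, were dosed with media change at DIV 7 and fixed at DIV 12. Synaptophysin puncta per MAP2-labelled neurite length were quantified by high-content imaging versus DMSO.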
# [10] = CCTE_Mundy_HCI_Cortical_NOG_NeuriteLength: CCTE's Neurite Outgrowth Assay in rat cortical cells for Neurite Length, Mundy Lab (AID 2284213)
# Method in brief: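 Neurite length was read by high-content imaging of βIII-tubulin-labelled neurites in rat primary cortical cultures. Activity was fitted relative to DMSO.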
# [11] = CCTE_Mundy_HCI_Cortical_Synap_Neur_Matur_NeuriteLength: CCTE's Synaptogenesis and Neurite Maturation Assay in rat cortical cells for Neurite Length, Mundy Lab (AID 2284214)
# Method in brief: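 Rat cortical neurons, AraC at DIV 5; compound + media change DIV 7, end DIV 12 (288.33 h). Fix, MAP2/synaptophysin/Hoechst immunostain, automated HCI of neurite length vs DMSO.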
# [12] = CCTE_Mundy_HCI_Cortical_Synap_Neur_Matur_NeuriteSpotCountPerNeuron: CCTE's Synaptogenesis and Neurite Maturation Assay in rat cortical cells for Neurite Spot Count per Neuron Count, Mundy Lab (AID 2284215)
# Method in brief: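 Developing rat cortical neurons, with glia suppressed by AraC, are exposed to chemicals from DIV 7 to DIV 12. Automated fluorescence imaging of MAP2-labelled neurites and synaptophysin puncta yields a count per neuron, normalised against DMSO wells.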
# [13] = TAMU_PeakParms_SingleDonor1434_Chronotropy: Texas A&M University (TAMU) 1.5-hr Human Induced Pluripotent Stem Cell (iPSC)-derived Cardiomyocytes Calcium (Ca+2) Flux Assay for Cardiotoxicity: Chronotropy (changes in peak frequency) (AID 2284217); conditions: actives raise or lower the signal
# Method in brief: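 iPSC-CMs, donor 1434; 4 conc (0.2–100 uM), 0.5% v/v DMSO, 90 min, 37C/5% CO2; Ca2+ flux fluorescence → peak.freq.avg; peak.freq.avg = 0 dropped; bidirectional fit vs DMSO; EC05 POD.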
# [14] = CCTE_Mundy_HCI_Cortical_Synap_Neur_Matur_SynapseCount: CCTE's Synaptogenesis and Neurite Maturation Assay in rat cortical cells for Synapse Count, Mundy Lab (AID 2284218)
# Method in brief: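 Primary rat cortical culture; AraC DIV 5 to arrest glia; compound + media change DIV 7; terminated DIV 12. PFA/Hoechst fix, anti-MAP2 + anti-synaptophysin immunostain; HCI synapse count/neuron; DMSO = baseline.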
# [15] = CCTE_Mundy_HCI_hN2_NOG_NeuriteCount: CCTE's Neurite Outgrowth Assay in human hN2 cells for Neurite Count, Mundy Lab (AID 2284219; active means hit-call score of the fitted dose curve at least 0.9, where 1 is the maximum)
# Method in brief: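 In this morphology assay, hNP1-derived neurons received test chemical 2 h post-plating and were fixed two days later in warm paraformaldehyde/sucrose containing Hoechst 33342. Neurites, labelled by rabbit anti-βIII-tubulin (1:800) and Alexa Fluor-488 (1:500), were counted automatically.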
# [16] = CCTE_Mundy_HCI_Cortical_Synap_Neur_Matur_CellBodySpotCount: CCTE's Synaptogenesis and Neurite Maturation Assay in rat cortical cells for Cell Body Spot Count, Mundy Lab (AID 2284223)
# Method in brief: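 Chemicals were applied to AraC-treated rat primary cortical cells at DIV 7 and measured at DIV 12. Fixed cells were labelled for MAP2, synaptophysin and nuclei, and high-content imaging gave cell body synaptophysin spot counts per neuron relative to DMSO.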
# [17] = CCTE_Mundy_HCI_Cortical_Synap_Neur_Matur_BPCount: CCTE's Synaptogenesis and Neurite Maturation Assay in rat cortical cells for Branch Point Count, Mundy Lab (AID 2284211)
# Method in brief: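 Rat primary cortical cultures, AraC added DIV 5; chemicals dosed DIV 7 through DIV 12. Fixed cells stained for MAP2, synaptophysin and Hoechst; neurite branch points counted by automated high-content imaging, fitted relative to DMSO.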
# [18] = CCTE_Mundy_HCI_Cortical_NOG_NeuriteCount: CCTE's Neurite Outgrowth Assay in rat cortical cells for Neurite Count, Mundy Lab (AID 2284212);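 further: cells fixed about two days after chemical exposure began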
# Method in brief: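 Neurite number per cell from high-content imaging of betaIII-tubulin immunostaining, with Hoechst nuclear counterstain.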
# [19] = CCTE_Mundy_HCI_Cortical_Synap_Neur_Matur_NeuriteCount: CCTE's Synaptogenesis and Neurite Maturation Assay in rat cortical cells for Neurite Count, Mundy Lab (AID 2284222);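 further: exposure from day 7 to day 12 in vitro with readout at day 12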
# Method in brief: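 Primary rat cortical cells were plated, treated with AraC at DIV 5, then exposed to chemicals from DIV 7 through DIV 12. After fixation and immunostaining for MAP2 and synaptophysin, imaging quantified neurites, with DMSO as the negative control.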
# [20] = UKN2_HCS_IMR90_cell_viability: Viability Assessment in the University of Konstanz (UKN) Leist Lab Neural Crest Cell Migration Assay in human induced IMR90 Pluripotent Stem Cells (UKN2) (AID 2284233);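 further: viability of neural crest cells differentiated from IMR90 iPSC measured by calcein-AM fluorescence imaging; cells exposed to compound for 24 h after a 24 h migration phase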
# Method in brief: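 iPSC-derived (IMR90) neural crest cells seeded around silicone stoppers on PLO/laminin/fibronectin; after 24 h migration in N2-S with EGF/FGF, chemical added for 24 h. Calcein-AM/Hoechst stained 30 min, high-content imaged; bidirectional fit versus DMSO.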
# Sequence of Tumor necrosis factor (Homo sapiens) (P01375 whole entry, looked up): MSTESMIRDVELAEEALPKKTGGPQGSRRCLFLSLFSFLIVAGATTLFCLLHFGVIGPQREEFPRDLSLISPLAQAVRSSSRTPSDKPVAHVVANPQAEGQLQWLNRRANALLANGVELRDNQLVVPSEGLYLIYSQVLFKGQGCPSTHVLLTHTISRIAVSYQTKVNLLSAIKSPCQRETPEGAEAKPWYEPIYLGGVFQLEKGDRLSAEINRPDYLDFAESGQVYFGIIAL
smiles,measurement,setting,value
OCC(F)(F)C(F)(F)C(F)(F)C(F)(F)C(F)(F)C(F)(F)F,AC50,[1],41 µM (active)
same,outcome,[1],inactive
same,AC50,[2],43.9 µM (active)
same,outcome,[2],inactive
same,AC50,[3],47.7 µM (active)
same,outcome,[3],inactive
same,outcome,[4],inactive
same,outcome,[5],inactive
same,outcome,[6],inactive
FC(F)(F)C(F)(F)C(F)(F)C(F)(F)C(F)(F)C(F)(F)C(F)(F)C(F)(F)F,outcome,[7],inactive
same,outcome,[1],inactive
same,outcome,[2],inactive
same,outcome,[3],inactive
same,outcome,[4],inactive
same,outcome,[5],inactive
same,outcome,[6],inactive
FC(F)(F)C(F)(F)C(F)(F)C(F)(F)C(F)(F)C(F)(F)C(F)(F)C(F)(F)CCS,outcome,[7],inactive
same,outcome,[1],inactive
same,outcome,[2],inactive
same,outcome,[3],inactive
same,outcome,[4],inactive
same,outcome,[5],inactive
same,AC50,[6],6.22 µM (active)
same,outcome,[6],inactive
O=C(O)C(F)(F)C(F)(F)C(F)(F)C(F)(F)C(F)(F)C(F)(F)C(F)(F)C(F)(F)C(F)(F)C(F)(F)C(F)(F)C(F)(F)C(F)(F)F,outcome,[1],inactive
same,outcome,[2],inactive
same,outcome,[3],inactive
same,outcome,[4],inactive
same,outcome,[5],inactive
same,outcome,[8],inactive
same,outcome,[6],inactive
OCCCC(F)(F)C(F)(F)C(F)(F)F,outcome,[1],inactive
same,outcome,[2],inactive
same,outcome,[3],inactive
same,outcome,[4],inactive
same,outcome,[5],inactive
same,outcome,[8],inactive
same,outcome,[6],inactive
O=C(CC(=O)C(F)(F)C(F)(F)F)C(F)(F)F,outcome,[1],inactive
same,outcome,[2],inactive
same,outcome,[3],inactive
same,outcome,[4],inactive
same,outcome,[5],inactive
same,outcome,[8],inactive
same,outcome,[6],inactive
O=S(=O)(O)C(F)(F)C(F)(F)C(F)(F)C(F)(F)C(F)(F)C(F)(F)C(F)(F)F,outcome,[1],inactive
same,outcome,[2],inactive
same,outcome,[3],inactive
same,outcome,[4],inactive
same,outcome,[5],inactive
same,outcome,[8],inactive
same,outcome,[6],inactive
N=C(N)C(F)(F)C(F)(F)C(F)(F)C(F)(F)C(F)(F)C(F)(F)C(F)(F)F,outcome,[7],inactive
same,AC50,[1],44.7 µM (active)
same,outcome,[1],inactive
same,AC50,[2],44.4 µM (active)
same,outcome,[2],inactive
same,AC50,[3],45.4 µM (active)
same,outcome,[3],inactive
same,AC50,[4],46 µM (active)
same,outcome,[4],inactive
same,AC50,[5],44.2 µM (active)
same,outcome,[5],inactive
same,outcome,[6],inactive
FC(F)(F)C(F)(F)C(F)(F)C(F)(F)C(F)(F)CCI,outcome,[1],inactive
same,outcome,[2],inactive
same,outcome,[3],inactive
same,outcome,[4],inactive
same,outcome,[5],inactive
same,outcome,[8],inactive
same,outcome,[6],inactive
FC(F)(F)C(F)(F)C(F)(F)CI,outcome,[1],inactive
same,outcome,[2],inactive
same,outcome,[3],inactive
same,outcome,[4],inactive
same,outcome,[5],inactive
same,outcome,[8],inactive
same,outcome,[6],inactive
C=C(C)C(=O)OCC(F)(F)C(F)(F)C(F)(F)C(F)(F)C(F)(F)C(F)(F)C(F)(F)F,outcome,[1],inactive
same,outcome,[2],inactive
same,outcome,[3],inactive
same,outcome,[4],inactive
same,outcome,[5],inactive
same,outcome,[8],inactive
same,outcome,[6],inactive
CO[Si](OC)(c1ccccc1)c1ccccc1,outcome,[1],inactive
same,outcome,[2],inactive
same,outcome,[3],inactive
same,outcome,[4],inactive
same,outcome,[5],inactive
same,outcome,[8],inactive
same,AC50,[6],32.8 µM (active)
OC[C@@H](O)[C@@H](O)[C@H](O)[C@@H](O)CO,outcome,[9],inactive
same,outcome,[10],inactive
same,outcome,[11],inactive
same,outcome,[12],inactive
same,outcome,[13],inactive
same,outcome,[14],inactive
same,outcome,[15],inactive
same,outcome,[16],inactive
same,outcome,[7],inactive
CC(CCl)OP(=O)(OC(C)CCl)OC(C)CCl (stereo not given),outcome,[9],inactive
same,outcome,[17],inactive
same,outcome,[18],inactive
same,outcome,[10],inactive
same,outcome,[11],inactive
same,outcome,[12],inactive
same,outcome,[14],inactive
same,outcome,[19],inactive
same,outcome,[16],inactive
same,outcome,[7],inactive
same,outcome,[1],inactive
same,outcome,[2],inactive
same,outcome,[3],inactive
same,outcome,[4],inactive
same,outcome,[5],inactive
same,outcome,[6],inactive
same,outcome,[20],inactive
CCc1ccc(C(c2ccc(CC)cc2)C(Cl)Cl)cc1,AC50,[1],31.1 µM (active)
same,AC50,[2],14.7 µM (active)
same,AC50,[3],31.7 µM (active)
same,AC50,[4],27.8 µM (active)
same,AC50,[5],28.8 µM (active)
same,AC50,[8],28.5 µM (active)
same,AC50,[6],14.1 µM (active)

# Source: PubChem BioAssay (EPA / NIEHS)
